Rows were chosen to be rich in hits. Some 7.9% of all compounds tested hit in one or more screens of this group.
MARV entry inh – inhibitors of Marburg virus binding or cell entry | Marburg virus pseudotyped entry inhibition, cell reporter | 1.8% of 300,000 active | AID 540276 | Potency, µM (series often up to 37.8 µM), actives largely listed as inhibitors; calls by dose curve; tested in HEK293 cells
HCV inhibitor – inhibitors of hepatitis C virus infection | Huh7.5.1 HCVcc-Cre infection, luciferase reporter, 44 h | Potency, µM (titrated, usually from 41.8 µM), hits mostly inhibitors | 3.4% of 340,000 active; active = well fitted inhibition curve with a large enough effect; inconclusive = small, poorly fitted or top-dose-only effect, or another doubt; inactive = no such curve, though single readings can be large or run the other way
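1,000 cells/well; 4 h culture; + compound; + HCVcc-Cre (~0.5 moi); 44 h; luciferase substrate, RT 15 min; read 15 sec.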
FMDV antiviral – foot and mouth disease virus antiviral activity | Potency, µM (top dose mostly 57.9 µM), most hits filed as inhibitors | 1.2% of 410,000 active | FMDV antiviral cell-based qHTS | AID 1159524; calls by dose curve; tested in HEK293T cells; note: read-out not given here; nearly all actives have a fitted effect of over 45% in size
HCMV antiviral – human cytomegalovirus inhibition | HFF cells, HCMV-luciferase reporter, 72 h; stronger effect = lower value | activity change, negative = inhibition, % at 57.5 µM | 4.5% of 410,000 active; in the data active = activity change below about -60%; inconclusive = no clear call, values can overlap the other calls; inactive = above about -39%
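HFF cells seeded 16 h at 37C, treated with compounds, infected with luciferase-reporter HCMV at MOI 1 PFU/cell; luciferase read at 72 h post infection, normalized to buffer-only and Salinomycin controls.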
LASV entry inh – Lassa virus entry inhibition | Lassa virus pseudotype entry inhibition, cell reporter | Potency, µM (series often up to 37.9 µM), most hits filed as inhibitors | 1.2% of 300,000 active | AID 540256; calls by dose curve; tested in HEK293 cells; note: nearly all actives have a fitted effect of over 50% in size
Of the large screens only hits and unclear results are named; the others gave an inactive call; ! = repeats disagree.

COc1ccc(N(CC(=O)NCCc2ccccc2)S(=O)(=O)c2ccc(OC)c(OC)c2)cc1	LASV entry inh 6.3µM (no result: MARV entry inh, HCV inhibitor)
CCN1C(=O)S/C(=C/c2ccsc2)C1=O	none
Cc1ccccc1CSc1ccc(S(=O)(=O)N2CCCC2)cn1	MARV entry inh inconclusive, HCV inhibitor inconclusive
CCCN(C(=O)c1sc2nc3n(c(=O)c2c1C)CCCC3)c1ccccc1C	HCMV antiviral -102 (no result: MARV entry inh, HCV inhibitor)
Nc1cc(SCc2ccc([N+](=O)[O-])cc2)ncn1	MARV entry inh inconclusive
CCC(C)NC(=S)Nc1ccc2nc(N3CCOCC3)cc(C)c2c1 (stereo not given)	HCV inhibitor 11µM, HCMV antiviral inconclusive (no result: MARV entry inh, LASV entry inh)
COc1cc(-c2noc(-c3ccc(NCC4CCCO4)c([N+](=O)[O-])c3)n2)cc(OC)c1OC (stereo not given)	FMDV antiviral 11µM (no result: HCV inhibitor)
O=C(CC1C(=O)NCCN1Cc1cccc(Oc2ccccc2)c1)NCCCn1cccn1 (stereo not given)	none
CCOc1ccccc1NC(=O)CN(c1ccc(C)cc1)S(=O)(=O)c1c(C)noc1C	MARV entry inh inconclusive, HCV inhibitor inconclusive, FMDV antiviral inconclusive, LASV entry inh inconclusive
Cc1ccc(O[C@@H]2[C@H](O)CO[C@H]2C=CC#Cc2ccc(C(C)(C)C)cc2)cc1	LASV entry inh inconclusive (no result: HCV inhibitor, FMDV antiviral, HCMV antiviral)
C=CCCCN1C=C(C(C)=O)C(c2ccccc2)NC1=O (stereo not given)	none (no result: HCV inhibitor, FMDV antiviral, HCMV antiviral, LASV entry inh)
N#CCC(=O)Nc1ccc(C(=O)OCC(=O)NC(=O)Cc2ccccc2)cc1	none
Cc1cc(/C=N/NC(=O)c2cccs2)c(C)n1-c1ccccc1	MARV entry inh inconclusive, HCV inhibitor inconclusive, FMDV antiviral 13µM, HCMV antiviral inconclusive, LASV entry inh 2.1µM
O=C1N(Cc2cccc(Cl)c2)C[C@@H]2C[C@@H](c3cccn3-c3cccnc3)N3CCC[C@@]123	MARV entry inh 13µM, HCV inhibitor 10µM, FMDV antiviral inconclusive, HCMV antiviral -86, LASV entry inh inconclusive
OCCCn1c(CCNc2nc(-c3ccc(Cl)cc3)cs2)nc2cc(C(F)(F)F)ccc21	HCV inhibitor inconclusive, HCMV antiviral -63 (no result: MARV entry inh, LASV entry inh)
CCCN(Cc1ccccc1)C(=S)Nc1ccc(OC(F)F)cc1	MARV entry inh inconclusive
CC1(C)Cc2ccccc2C2=C(C(=O)N3CCCCCC3)C(=O)C(=O)N21	none
O=C(Nc1nonc1NC(=O)c1cccs1)c1cccs1	MARV entry inh inconclusive, HCV inhibitor 4µM, FMDV antiviral inconclusive, HCMV antiviral -93, LASV entry inh 8.9µM
Cc1ccc(S(=O)(=O)N2CCN(C(=O)C3CCN(c4ncnc5sc(C)c(C)c45)CC3)CC2)c(C)c1	HCV inhibitor 4.5µM, FMDV antiviral 20µM, HCMV antiviral -80 (no result: MARV entry inh, LASV entry inh)
CC(C)(C)c1ccc(-n2ncc3c2CCCC3NC(=O)CCC2=NNC(=O)CC2)cc1 (stereo not given)	FMDV antiviral inconclusive, HCMV antiviral -76 (no result: MARV entry inh, HCV inhibitor, LASV entry inh)
Cc1cc([N+](=O)[O-])ccc1NC(=O)c1cccc(NC(=O)C(C)C)c1	HCV inhibitor 11µM (no result: MARV entry inh, LASV entry inh)
O=C(NCc1ccc2c(c1)OCO2)[C@H]1[C@H](CO)[C@H]2Cn3c(cccc3=O)[C@@H]1N2Cc1ccccc1	none (no result: MARV entry inh, HCV inhibitor, FMDV antiviral, LASV entry inh)
CCOC(=O)Cc1csc(NC(=O)CC)n1	none (no result: FMDV antiviral)
O=C(O)c1ccccc1Nc1ccc([N+](=O)[O-])c2nonc12	MARV entry inh inconclusive, LASV entry inh inconclusive (no result: HCMV antiviral)
CCN(CC)S(=O)(=O)c1ccc(/C=C/C(=O)O)cc1	HCMV antiviral inconclusive, LASV entry inh inconclusive
COC(=O)CC=C[C@H](C)[C@@H](NC(=O)C(F)(F)F)c1ccccc1Br	none (no result: HCV inhibitor, FMDV antiviral, HCMV antiviral, LASV entry inh)
COc1ccc(OC)c(/C=C/c2ccc3cccc(O)c3n2)c1	HCMV antiviral -65 (no result: MARV entry inh, HCV inhibitor, FMDV antiviral, LASV entry inh)
O=C1c2ccccc2C(=Cc2cccnc2)c2ccccc21	none (no result: MARV entry inh, HCV inhibitor, LASV entry inh)
O=C(/C=C/c1ccco1)Oc1cc(Br)cc(/C=N/NC(=O)c2ccccc2O)c1	MARV entry inh inconclusive, HCV inhibitor inconclusive, FMDV antiviral inconclusive, HCMV antiviral -101, LASV entry inh 11µM
CCc1ccc(NC(=O)CSc2nc(=O)n(Cc3ccncc3)c3c2CCC3)cc1	FMDV antiviral inconclusive (no result: MARV entry inh, HCV inhibitor)
CN(Cc1nc(Cc2ccccc2F)no1)CC1(N2CCOCC2)CCCCC1	MARV entry inh inconclusive
CCCCN1C(=O)C(O)(CC(=O)c2ccc(CC)cc2)c2cc(Br)ccc21 (stereo not given)	MARV entry inh inconclusive, HCMV antiviral -79 (no result: HCV inhibitor)
O=C(Nc1nncs1)c1cc(S(=O)(=O)N2CCCCC2)ccc1Cl	LASV entry inh inconclusive
COc1ccc(C=CNC(=O)c2ccc(OC)cc2)cc1	none (no result: HCV inhibitor, FMDV antiviral, HCMV antiviral, LASV entry inh)
CCN(CC)CC(C)(C)C(=O)/C=C/c1ccc(/C=C/C(=O)C(C)(C)CN(CC)CC)cc1	MARV entry inh 1.4µM, HCV inhibitor 2.2µM, FMDV antiviral 3.5µM, LASV entry inh 3.5µM
COc1cccc(-c2cccc3c2NC(=O)C3(C)Cc2cccc(F)c2)c1 (stereo not given)	FMDV antiviral 35.5µM (no result: MARV entry inh, HCV inhibitor, LASV entry inh)
Cc1cnc(NC(=O)c2ccc3c(c2)OCCO3)s1	FMDV antiviral 10µM, HCMV antiviral -80 (no result: MARV entry inh, LASV entry inh)
Cc1ccc(NC(=O)/C=C\C(=O)N(c2ccc(C(C)C)cc2)C(C(=O)NCc2ccco2)c2ccc(F)cc2)cc1 (stereo not given)	HCMV antiviral -82 (no result: MARV entry inh, HCV inhibitor)
Cc1cc(O)c2c(c1O)C(=O)c1c(O)cc(C)c(O)c1C2=O	none (no result: MARV entry inh, HCV inhibitor, HCMV antiviral, LASV entry inh)
CN(CC(=O)Nc1ccccc1C(F)(F)F)C(=O)c1ccccc1Sc1ccccc1C#N	none (no result: MARV entry inh, LASV entry inh)
c1ccc2c(c1)Sc1ccccc1-n1cnnc1-2	none
CCCCN(CCCC)CCNC(=O)c1cc(=O)[nH]c2ccc(S(=O)(=O)N3CCCCCC3)cc12	HCMV antiviral inconclusive (no result: MARV entry inh, HCV inhibitor)
Cc1nc2c(Br)cc(Br)cc2c(=O)n1-c1ccccc1NC1OCC(O)C(O)C1O (stereo not given)	MARV entry inh inconclusive, HCMV antiviral -77.4
COC(=O)c1sc2nc(CN3CCN(c4cccc(C(F)(F)F)c4)CC3)[nH]c(=O)c2c1C	none
Cc1cnc(NC(=O)c2cccc(S(=O)(=O)N3CCOCC3)c2)s1	none (no result: MARV entry inh, LASV entry inh)
COCC(=O)Nc1cc(C(=O)N2CCOc3ccccc3C2)cc2nc(-c3cccnc3)n(C)c12	none (no result: MARV entry inh, HCV inhibitor, HCMV antiviral, LASV entry inh)
CC1CCc2c(c3ccccc3n2C(=O)CCl)C1 (stereo not given)	HCV inhibitor inconclusive, FMDV antiviral 20µM
COc1ccc(C(=O)NCCSc2c(C)[nH]c3ccccc23)cc1	MARV entry inh inconclusive, HCMV antiviral -96 (no result: HCV inhibitor)
Cc1ccccc1C(=O)N=c1ccn(-c2nc3ccccc3nc2NS(=O)(=O)c2ccc(F)cc2)cc1	HCMV antiviral -60.6 (no result: MARV entry inh, LASV entry inh)
C[C@@H](NC(=O)c1[nH]cnc1C(=O)Nc1ccc(Cl)cc1)c1ccccc1	HCV inhibitor inconclusive, HCMV antiviral -70.5 (no result: MARV entry inh, LASV entry inh)
